Screening results (PubChem)
VDR inhibitor – vitamin D3 receptor (human) inhibition; VDR-SRC2-3 peptide fluorescence polarization, 2 h; Potency, µM, for the others: max response, negative = inhibition, actives largely listed as inhibitors; 400,000 tested, 0.93% active; P11473; AID 504847
Target sequence (P11473 whole entry, looked up): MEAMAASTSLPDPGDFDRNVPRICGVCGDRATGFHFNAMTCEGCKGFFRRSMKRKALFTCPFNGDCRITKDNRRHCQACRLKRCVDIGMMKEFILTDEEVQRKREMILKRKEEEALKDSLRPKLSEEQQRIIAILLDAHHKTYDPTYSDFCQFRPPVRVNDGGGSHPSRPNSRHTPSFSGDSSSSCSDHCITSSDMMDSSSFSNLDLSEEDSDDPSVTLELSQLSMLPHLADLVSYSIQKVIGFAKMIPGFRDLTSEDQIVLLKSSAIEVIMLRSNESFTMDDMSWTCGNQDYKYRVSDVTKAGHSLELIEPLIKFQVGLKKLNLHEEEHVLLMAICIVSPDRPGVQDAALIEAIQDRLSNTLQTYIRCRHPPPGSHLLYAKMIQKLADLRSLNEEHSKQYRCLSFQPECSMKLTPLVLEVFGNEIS
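Reagent solutions, kept cold and dark, are dispensed first; compounds are then pinned in at 23 nl, plates briefly spun, and incubated 2 h at ambient temperature. Inhibition of VDR–SRC2-3 peptide binding is read by fluorescence polarization.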
DT40 TDP1 no CPT – qHTS for Inhibitors of human tyrosyl-DNA phosphodiesterase 1 (TDP1): qHTS in cells in absence of CPT; DT40 Tdp1-/- hTDP1 cells, no CPT, ATP luminescence, 48 h; Potency, µM (highest dose often 46.2 µM), inactives show top-dose activity change, negative = growth inhibition, usual class: inhibitors; 420,000 tested, 15% active; note: nearly all actives have a fitted effect of over 55% in size
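A cellular qHTS used chicken DT40 cells lacking endogenous Tdp1 but carrying stably transfected human TDP1. Compounds were applied without camptothecin, and cell growth kinetics were judged by ATP-dependent luminescence after ≥48 hr.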
KAT2A inh – GCN5L2 (KAT2A) acetyltransferase inhibition | Q92830 | GCN5L2 HAT assay, ThioGlo1 CoA-SH fluorescence | Potency, µM (series often up to 58.9 µM), for the others: top-dose activity change, negative = inhibition, hits mostly inhibitors | 390,000 tested, 0.21% active
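GCN5L2 (20 nM) in 50mM HEPES pH 7.5, 0.1mM EDTA, 0.01% Tween-20 preincubated 15 min with compounds at room temperature. Reaction started with H3(1-25) 75uM, acetyl-CoA 70uM, ThioGlo1 50uM; CoA-thiol fluorescence (Ex340/Em540) read at 0 and 20 min.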
DT40 TDP1 CPT – growth inhibition of DT40 Tdp1-/-;hTDP1 cells with camptothecin (screen for TDP1 inhibitors); 420,000 tested, 12% active; chicken DT40 Tdp1-/-;hTDP1 cells + 20 nM CPT, ATP luminescence, 48 h; AID 686979; Potency, µM (titrated, usually from 46.2 µM), without a hit: at the top dose activity change, negative = growth inhibition, actives largely listed as inhibitors; note: nearly all actives have a fitted effect of over 55% in size
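Chicken DT40 Tdp1-/- cells stably complemented with human TDP1 were seeded at 400 cells/well in medium containing 20 nM camptothecin, exposed to pin-transferred compounds, and grown at 37 °C for at least 48 hr. Viability was read as ATP luminescence.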
PLK1 PBD block – inhibitors of human PLK1 polo-box domain binding; Potency, µM, without a hit: max response, negative = inhibition, actives largely listed as inhibitors; 360,000 tested, 2.8% active; Plk1 PBD binding of FITC phosphopeptide, fluorescence polarization; P53350; note: series mostly up to about 57 µM; nearly all actives have a fitted effect of over 65% in size
TDP1 block – inhibitors of human tyrosyl-DNA phosphodiesterase TDP1. Q9NUW8. recombinant TDP1, AlphaScreen DNA substrate cleavage. Potency, µM (series often up to 130 µM), for inactives: at the top dose activity change, negative = inhibition, usual class: inhibitors. 350,000 tested, 0.28% active. AID 485290; note: nearly all actives have a fitted effect of over 40% in size
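Enzyme-compound mixtures sat 15 min at room temperature, followed by a 5 min reaction with 15 nM final substrate and 10 min with AlphaScreen beads. Recombinant human Tdp1 was used at 1 nM final.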
Active calls of the source: *; ? = inconclusive; . = not tested or not shown; [ ] = dose if it differs, or a comment. The list is not random: actives were taken first. Their share in the collection is about 18%. Calls come from the whole dose curve; as a rule, active = well fitted curve in the direction sought with a large enough effect; inconclusive = small, poorly fitted or top-dose-only effect, or another doubt; inactive = no such curve, though single readings can be large; an effect the other way counts as inactive or inconclusive. % is set by controls: 0 for no effect and ±100 for the full control effect; potency is the fitted concentration of half-maximal effect.

SMILES	VDR inhibitor	DT40 TDP1 no CPT	KAT2A inh	DT40 TDP1 CPT	PLK1 PBD block	TDP1 block
O=C(Nc1ccc(Cl)c(Cl)c1)c1ccc(Cl)c(Cl)c1	-10.6%	5.8µM*	0.5%	?	-5.1%	2.9%
Cn1c(CN2CCN(C(=O)c3ccccc3)CC2)nc2cc([N+](=O)[O-])ccc21	9.8%	?	-0.8%	-27.1%	-15.1%	5.5%
Cn1nc(C(=O)NCC2COc3ccccc3O2)c2ccccc2c1=O (stereo not given)	-1.1%	20.6µM*	-3.2%	23.1µM*	2.1%	0.0%
CC(C)c1c(C(=O)NCc2ccncc2)cnn1-c1nccc(-c2cccs2)n1	.	-18.5%	.	-12.4%[9.04 µM]	.	.
COc1cc2c(cc1OC)C(c1c(-c3c(Cl)cccc3Cl)noc1C)=NCC2	.	10.3µM*	.	23.1µM*	-3.3%	.
CCc1sc(Nc2ccc(C)cc2Br)nc1-c1cc2cccc(OC)c2oc1=O	-10.5%	?	-6.0%	?	.	4.4%
CN1CC=C2C(C#N)=C(N)C(C#N)(C#N)C(c3ccsc3)C2C1 (stereo not given)	-4.6%	?	3.4%	?	?	4.8%
COC(C(=O)NNC(=O)CCc1ccccc1)c1ccccc1 (stereo not given)	22.2%	11.6%	-2.5%	5.4%	5.1%	-6.3%
COc1ccc(NC(=O)/C(C#N)=C/c2ccc(OCc3cc(=O)n4nc(C)sc4n3)cc2)cc1	0.1%	-4.7%	-2.7%	-1.0%	.	-1.3%
COc1cc(OC)cc(C(=O)OCC(=O)Nc2ccc(N3CCCCC3)cc2)c1	-9.4%	-20.0%	-3.2%	-23.0%	-5.5%	4.0%
CC(C)C1C(=O)NC(=S)N1S(=O)(=O)c1ccc(C(C)(C)C)cc1 (stereo not given)	-18.4%	-5.4%	-1.6%	7.6%	23.8µM*	3.4%
CCc1sc(Nc2ccc(Cl)cc2)nc1-c1cc2cccc(OC)c2oc1=O	14.5%	20.6µM*	-10.1%	?	.	2.5%
O=S(=O)(Nc1ccc(-c2ccc(N3CCCC3)nn2)cc1)c1cc(F)ccc1F	13.5%	-46.3%	-0.1%	?	.	3.0%
Cc1ccc(N(CC(=O)Nc2cc(C)ccc2C)S(=O)(=O)c2c(C)noc2C)cc1	2.2%	23.1µM*	-6.1%	?	.	0.0%
C(=Nc1cccnc1)c1ccc2ccccc2n1	.	1µM*	.	0.891µM*	.	.
Cc1cc(C)n(-c2nnc(Nc3ccc(C(C)C)cc3)c3ccccc23)n1	-7.0%	?	-5.6%	?	.	-1.2%
COc1ccc(NC(=O)c2ccccc2NS(C)(=O)=O)cc1OC	-2.1%	10.3µM*	-9.8%	20.6µM*	-7.5%	1.0%
CCc1nn2c(N3CCOCC3)cc(C)nc2c1-c1ccccc1	-18.4%	-29.9%	-8.5%	-9.7%	-2.6%	.
COc1cc(CNC(C)(C)CO)ccc1OCC(=O)NC(C)(C)C	0.0%	4.4%	-4.7%	9.0%	-7.6%	2.6%
COCCN(Cc1ccccc1)C(=O)c1cccc(S(=O)(=O)N2CCN(Cc3ccccc3)CC2)c1	.	18.4µM*	.	?	4.3%	.
CCc1ccc(CNC(=O)c2ccc(OC3CCN(C(=O)COC)CC3)cc2)nc1	-16.3%	?	?	-10.4%	-2.7%	1.8%
Cc1ccc(N=Nc2c(N)[nH]n3c(=O)cc(C)nc23)cc1	-25.5%	14.6µM*	-5.1%	?	-15.7%	10.5%
CN(CC(=O)Nc1cccc(S(=O)(=O)N(C)C)c1)Cc1ccccc1	-2.4%	?	-1.3%	-28.3%	-2.1%	7.3%[0.0935 µM]
Cc1ccc(-c2nnc(-c3cccc(Br)c3)o2)cc1	?	?	-1.0%	?	26.7µM*	4.4%
O=C(Nc1cnn(Cc2c(Cl)cccc2Cl)c1)c1ccc([N+](=O)[O-])cc1	11.3%	16.4µM*	?	?	-17.7%	2.0%
SMILES	VDR inhibitor	DT40 TDP1 no CPT	KAT2A inh	DT40 TDP1 CPT	PLK1 PBD block	TDP1 block
COc1ccc(-c2c(C)c3ccc(O)c(CN4CCN(CCO)CC4)c3oc2=O)cc1OC	6.9%	?	-15.7%	?	.	-2.7%
Cc1ccc(S(=O)(=O)N(C)c2ccc(OC(=O)c3ccc(=O)[nH]c3)cc2)cc1	-4.5%	?	0.3%	?	-13.3%	7.7%
O=C(NCc1cccs1)C(=O)c1cn(CC(=O)N2CCCC2)c2ccccc12	-27.6%	-16.7%	-5.9%	-27.4%	-9.4%	-2.6%
CC(C)c1ccccc1NC(=O)COC(=O)Cc1cccc(C(F)(F)F)c1	?	?	-2.6%	?	26.7µM*	1.1%
Cc1ccc(C2=NCN(c3ccc(C(=O)O)cc3)C(=S)N2)cc1	.	.	0.3%	.	.	3.5%
COc1ccc(/C=C/C(=O)Nc2ccc3nc(N4CCCCC4)cc(C)c3c2)cc1OC	10.9%	2.59µM*	-17.0%	2.91µM*	.	8.8%
COc1c(O)cc2c(=O)oc3c(OC)c(O)cc4c(=O)oc1c2c34	-6.1%	-3.0%[9.04 µM]	.	14.5%[9.04 µM]	.	.
Cn1c(SCC(=O)c2ccc(F)cc2)nc2cccnc21	1.8%	-30.0%	-5.0%	?	?	2.9%
Cc1ccc(N=Nc2c(=O)[nH]n3c(C)cc(C)nc23)cc1	-12.3%	-30.2%	-11.7%	-12.0%	1.1%	4.0%
CCn1nc(C)cc1C(=O)NCCN1Cc2ccccc2OC(c2ccccc2F)C1 (stereo not given)	.	16.4µM*	.	?	.	.
CC(C)/C(=N\NS(=O)(=O)c1ccc(Br)cc1)c1cccs1	-11.0%	?	1.1%	?	23.8µM*	0.0%
NCCNc1ccc(C(=O)N2c3ccccc3Sc3ccccc32)cc1[N+](=O)[O-]	?	18.4µM*	-24.1%	18.4µM*	2.4%	.
Cc1ccc(Cl)cc1NC(=O)C(Cc1ccccc1)N1C(=O)C2C3CCC(C3)C2C1=O (stereo not given)	-7.6%	14.6µM*	-7.0%	?	-8.7%	0.0%
CC(OC(=O)c1ccccc1NCCO)C(=O)NC1CCCCC1C (stereo not given)	2.0%	-24.4%	-25.6%	-19.8%	-6.1%	-4.8%
Cc1ccc(Cl)cc1-n1nnc(-c2nc(-c3ccc4c(c3)OCO4)no2)c1C	5.7%	20.6µM*	31.6%	?	.	2.6%
COc1ccc(CNC(=O)Cc2cccs2)cc1	-18.6%	6.8%	-10.9%	-0.3%	-4.4%	2.9%
